For 63 molecules, outcome results are on record in PubChem BioAssay AID624273 (Broad Institute, 2012).

Structures are written as SMILES. Among all 1,000 compounds or so, about 230 (23%) were called active. Roughly 1% stayed inconclusive and do not appear here. How the calls were made is not given here. The list shows a part of the results. Where a call stands in place of a potency, no number is given. Potency and affinity values are given separately.

Long-chain-fatty-acid--AMP ligase FadD28 (Mycobacterium tuberculosis (strain ATCC 25618 / H37Rv)), sequence (P9WQ59 whole entry, looked up): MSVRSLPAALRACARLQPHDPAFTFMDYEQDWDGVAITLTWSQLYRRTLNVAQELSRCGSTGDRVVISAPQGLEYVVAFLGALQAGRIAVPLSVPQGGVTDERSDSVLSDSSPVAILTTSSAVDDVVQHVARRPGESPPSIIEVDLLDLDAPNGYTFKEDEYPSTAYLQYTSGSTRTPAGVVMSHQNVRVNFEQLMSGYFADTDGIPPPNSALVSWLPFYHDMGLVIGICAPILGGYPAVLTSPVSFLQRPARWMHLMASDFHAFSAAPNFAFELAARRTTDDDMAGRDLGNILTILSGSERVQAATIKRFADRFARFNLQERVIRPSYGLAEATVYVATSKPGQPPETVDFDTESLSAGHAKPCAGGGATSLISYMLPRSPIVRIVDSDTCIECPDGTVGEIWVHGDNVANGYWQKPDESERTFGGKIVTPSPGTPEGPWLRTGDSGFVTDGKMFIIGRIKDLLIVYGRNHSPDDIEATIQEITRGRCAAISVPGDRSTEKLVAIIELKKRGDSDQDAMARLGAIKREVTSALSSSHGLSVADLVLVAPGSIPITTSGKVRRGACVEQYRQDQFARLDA

This assay addresses Long-chain-fatty-acid--AMP ligase FadD28 (Mycobacterium tuberculosis (strain ATCC 25618 / H37Rv)) (UniProt P9WQ59). In words: inhibitors of FadD28 bisubstrate probe binding, dose response, biochemical, fluorescence polarization, cherry-pick (AID 624273). To be noted: series mostly up to 50 µM.
For the molecule `Nc1ccccc1C#Cc1ccc([N+](=O)[O-])cc1`, the call was inactive. The same measure for `Cc1cccnc1C(NC(=O)C1CCN(CCCc2ccccc2)CC1)c1ccc(Cl)cc1` (stereo not drawn): “inactive”. The entry for `CON(C)C(=O)c1ccccc1N(C)C(=O)OC(C)(C)C` is “inactive”. The same measure for `O=C(CSc1nnc(Cc2ccccc2)o1)c1ccc2c(c1)OCO2`: “inactive”; for `CC1CCN(S(=O)(=O)c2ccc(NC(=O)Cn3nnc(-c4ccccc4F)n3)cc2)CC1`: “inactive”; for `O=C(CSc1ccc(-c2nc3ccccc3[nH]2)cn1)Nc1ccc(S(=O)(=O)NC2CC2)cc1`: “inactive”. As for `Cc1ccc(NC(=O)COC(=O)c2cccc(S(=O)(=O)N3CCCCCC3)c2)cc1`, the molecule was called inactive. The entry for `Cc1ccc(C)c(OCCC(=O)OCC(=O)Nc2cccc(S(=O)(=O)N3CCCC3)c2)c1` is “inactive”; for `CC(Sc1nnc(CNc2cccc3ccccc23)n1-c1ccccc1)C(=O)N/N=C/c1ccco1` (stereo not drawn) it is “inactive”; for `Cc1cc(C)c2sc(N(CCCN(C)C)C(=O)c3ccc(S(=O)(=O)N4CCCc5ccccc54)cc3)nc2c1` it is “inactive”.

As to `CC1(C)Oc2ccc3ccc(=O)oc3c2/C(=C/O)C1=O`, the molecule was called inactive. The same measure for `COc1ccc(C2NC3=C(CCC3)C3(C#N)C4(N=C(N)C23C#N)OCCO4)cc1` (stereo not drawn): “inactive”; for `O=C(Cc1ccc(Cl)cc1)Nc1ccc(N2CCN(C(=O)c3ccco3)CC2)c(Cl)c1`: “inactive”. The same measure for `Cc1nn(-c2ccccc2)c(Cl)c1/C=N/NC(=O)c1cccnc1`: “inactive”; for `CCOC(=O)c1c(C)nc2sc3c(=O)n(-c4ccc(C(C)=O)cc4)cnc3c2c1-c1ccc(OC)cc1`: “inactive”. As for `C=CCOc1ccc(C2OC34CCCCC3C(C#N)(C#N)C2(C#N)C(=N)O4)cc1` (stereo not drawn), the molecule was classed as inactive.

With `N/C(CSc1ccc(Cl)cc1)=N\NC(=O)c1ccncc1`, the molecule was called inactive. The same measure for `Cc1c(NC(=O)c2ccc3ncccc3c2)c(=O)n(-c2ccccc2)n1C`: “inactive”. The same measure for `COC(=O)c1cc(C)nc2c1C(=O)C(=O)C=C2N1CCOCC1`: “inactive”; for `Cc1ccc(OCCC(=O)OCC(=O)c2c(N)n(CC(C)C)c(=O)n(C)c2=O)cc1`: “inactive”; for `CCC(=O)c1cccc(-c2ccccc2)c1CC`: “inactive”. The entry for `COc1ccc(CN(C)C(=O)c2ccc(OCC(=O)Nc3cccc(C(F)(F)F)c3)c(OC)c2)c(OC)c1` is “inactive”.

For `COc1cc(OC)c(C2=NOC(C(=O)Nc3c(C)n(C)n(-c4ccccc4)c3=O)C2)cc1Cl` (stereo not drawn), the result was inactive.

In the case of `CCCCOc1ccc(Nc2cc(Cl)ccc2C(=O)O)cn1`, the molecule was called inactive. The entry for `N#CCC(=O)Nc1ccc(C(=O)OCC(=O)Nc2cccc(C(F)(F)F)c2)cc1` is “inactive”; for `Cc1ccc(NC(=O)CN2C(=O)S/C(=C/c3ccc(-c4cc(C(=O)O)ccc4C)o3)C2=O)cc1C` it is “inactive”; for `O=C(NCc1ccccc1)C1=C[C@@H](c2ccc(C(F)(F)F)cc2)C[C@@H](OCCCCO)O1` it is “inactive”.

On to `NC(Cc1ccc(C(F)(F)F)cc1)c1csc(NC(=O)Nc2ccccc2Cl)n1` (stereo not drawn), for which the call was inactive. With `Cc1onc(C(=O)N2CCC(C(N)=O)CC2)c1-c1ccccc1Cl`, the outcome was inactive.

`COc1cc(NC(=O)C2CCN(S(=O)(=O)c3ccc(Cl)cc3)CC2)ccc1-n1cnnn1`: the result was inactive. Take `CSc1cccc(CN2CCC(CCC(=O)NC3CC3)CC2)c1`: the molecule was classed as inactive. The same measure for `S=c1nc(-c2ccco2)[nH][nH]1`: “inactive”; for `COc1ccc(OC)c(-n2c(-c3cc(-c4ccco4)[nH]n3)n[nH]c2=S)c1`: “inactive”. The same measure for `Cc1nnc(NC(=O)C2CC(=O)N(c3ccc4c(c3)OCCO4)C2)s1` (stereo not drawn): “inactive”; for `COc1ccc(C2(CNC(=O)C(c3ccccc3)c3ccccc3)CCOCC2)cc1OC`: “inactive”; for `NNC(=O)C1CCCn2c1nc1sc3c(c1c2=O)CCCC3` (stereo not drawn): “inactive”. The entry for `O=C(CSc1ccc(Cl)cc1)N1CCOCC1` is “inactive”; for `Cc1ccc(C(=O)NCCSCc2ccc(Cl)cc2Cl)cc1[N+](=O)[O-]` it is “inactive”; for `Cc1ccc(CSCCNC(=O)c2ccc(NS(C)(=O)=O)cc2)cc1` it is “inactive”. Regarding `COc1ccc(CNC(=O)c2ccc(Cl)c(S(=O)(=O)N3CCCCCC3)c2)cc1`, the molecule was classed as inactive.

For `Cc1ccc(CSCCNC(=O)/C=C/c2ccccc2Cl)cc1`, the molecule was classed as inactive. The entry for `COc1ccc(C(=O)NCCSCc2ccc(C)cc2)cc1` is “inactive”. The entry for `COc1ccc(CCNC(=O)c2ccc(CNS(=O)(=O)c3cccc(Cl)c3)cc2)cc1OC` is “inactive”; for `Brc1ccc(Sc2cnc3ccccc3n2)cc1` it is “inactive”. The same measure for `C=CCSc1nnc2nc3c(nn12)c1cc(C)ccc1n3CC=C`: “inactive”; for `COc1ccc(C(=O)Nc2ccc(C)cn2)cc1S(=O)(=O)N1CCCc2ccccc21`: “inactive”. Consider `COc1ccc(CCNC(=O)c2ccc(CNS(=O)(=O)c3ccc(C(C)(C)C)cc3)cc2)cc1OC`, for which the outcome was inactive. The entry for `COc1ccc(C(=O)NCc2ccc(C)cc2)cc1S(=O)(=O)N1CCCc2ccccc21` is “inactive”; for `COC(=O)CC1C(=O)NCCN1C(=O)c1ccc(S(=O)(=O)N2CCOCC2)cc1` (stereo not drawn) it is “inactive”. Turning to `CC1(c2ccc(OC(F)F)cc2)NC(=O)N(CC(=O)NC2CCCC2)C1=O` (stereo not drawn), the molecule was called inactive. With `CC(C)CCNc1nc(N2CCCC2)c2c(c1C#N)CCN(C)C2`, the molecule was called inactive.

With `CN(c1ccccc1)S(=O)(=O)c1ccc(NC(=O)CC(=O)c2ccccc2)cc1`, the call was inactive. With `O=C(NNC(=O)c1ccc(Cl)c([N+](=O)[O-])c1)c1ccncc1`, the call was inactive. The same measure for `CCN(CC)S(=O)(=O)c1cc(NC(=O)c2cc([N+](=O)[O-])ccc2N2CCOCC2)ccc1C`: “inactive”. The same measure for `O=C(CCNC(=O)c1ccc([N+](=O)[O-])cc1)Nc1ccccc1N1CCOCC1`: “inactive”; for `Cc1ccc(NC(=O)c2cc([N+](=O)[O-])ccc2N2CCOCC2)cc1C`: “inactive”; for `O=C1C=C(O)CC(c2ccco2)C1` (stereo not drawn): “inactive”. The same measure for `CC(=O)C1=C(C)NC(SCC(=O)c2ccc(F)cc2)=C(C#N)C1c1ccco1` (stereo not drawn): “inactive”; for `COc1ccc(NC(=O)Nc2ccc3c(c2)C(=O)N([C@H](C)CO)C[C@H](C)[C@@H](CN(C)S(=O)(=O)c2ccc(OC)cc2)O3)cc1`: “inactive”; for `CCN(CC)CCCNC(=O)C1c2ccccc2C(=O)N(C)C1c1ccc(OC)cc1` (stereo not drawn): “inactive”.

For the molecule `COc1ccc(/C(N)=N/OC(=O)c2c(-c3ccccc3Cl)noc2C)cc1OC`, the molecule was called inactive. The same measure for `CCOc1cc(/C=C2\SC(=O)N(CC(=O)Nc3ccccc3F)C2=O)cc([N+](=O)[O-])c1O`: “inactive”; for `O=C1/C(=C\c2cc([N+](=O)[O-])ccc2O)SC(=S)N1Cc1ccc(Cl)cc1`: “inactive”.
